VDR inhibitor – Inhibitors of the vitamin D receptor (VDR): qHTS; Vitamin D3 receptor (Homo sapiens), P11473; VDR-SRC2-3 peptide fluorescence polarization, 2 h; Potency, µM, without a hit: max response, negative = inhibition, most hits filed as inhibitors; actives 0.93% (n = 400,000); AID 504847, 2011; further: potency means the concentration at half of the fitted maximal effect
Target sequence (P11473 whole entry, looked up): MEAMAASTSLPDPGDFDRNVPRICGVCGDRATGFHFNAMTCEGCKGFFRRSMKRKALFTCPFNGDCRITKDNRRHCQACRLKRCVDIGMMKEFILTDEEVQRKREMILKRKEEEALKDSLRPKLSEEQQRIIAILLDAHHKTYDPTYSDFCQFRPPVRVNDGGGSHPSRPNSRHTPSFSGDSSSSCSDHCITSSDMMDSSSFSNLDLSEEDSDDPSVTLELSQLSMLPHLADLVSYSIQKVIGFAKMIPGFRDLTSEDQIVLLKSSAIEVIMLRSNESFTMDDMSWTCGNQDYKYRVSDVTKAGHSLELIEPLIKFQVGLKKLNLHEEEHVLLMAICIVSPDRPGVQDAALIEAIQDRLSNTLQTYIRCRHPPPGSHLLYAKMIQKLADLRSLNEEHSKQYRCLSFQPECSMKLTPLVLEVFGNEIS
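Fluorescence polarization assay of small-molecule disruption of VDR binding to coregulator peptide SRC2-3. Compounds and controls pin-transferred, then read after 2 h incubation at ambient room temperature.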
CCT chaperon mod – High-Throughput Screening for Modulators of Cytosolic Chaperonin Activity; purified chaperonin ATPase assay, HTRF ADP detection, 30 min; activity change, % (no concentration beside the values), hits read low; actives 0.3% (n = 360,000); in the data active means activity change below about -30%
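First, chaperonin was dispensed at 40 nM or 20 nM final depending on batch activity. Next, compounds were pinned at 76 uM and ATP added at 10 uM. After 30 min at 37 °C, ADP detection reagents ran 30 min at ambient temperature.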
Sfp PPTase inh – qHTS Assay for Inhibitors of Bacillus subtilis Sfp phosphopantetheinyl transferase (PPTase); Biochemical Sfp PPTase activity, qHTS; actives 3.5% (n = 310,000); Potency, µM, for the others: largest response in the series, negative = inhibition, usual class: inhibitors;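 further: the enzyme is Sfp with the accession as filed and its product quenches rhodamine fluorescence; potency means the concentration at half of the fitted maximal effect; 0% = enzyme reaction without inhibitor and -100% = no enzyme wells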
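Fluorescence-quenching assay with 15 nM Sfp, 5 uM rhodamine-CoA and 12.5 uM BHQ-2-labelled ybbR peptide in pH 7.6 Hepes/MgCl2 buffer. Enzyme was pre-incubated with compound for 15 min at room temperature. Rate was taken from the 30-min fluorescence change (525/598 nm).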
MmCpn inh – Inhibitors of TCP-1 ring complex (TRiC) of Methanococcus maripaludis (MmCpn): qHTS; Chaperonin Mm-Cpn (Methanococcus maripaludis); purified Mm-Cpn ATPase, ADP Transcreener TR-FRET; Potency, µM (series often up to 76.9 µM), without a hit: at the top dose activity, negative = inhibition, most hits filed as inhibitors; actives 0.031% (n = 330,000); AID 504842, 2011; further: potency means the concentration at half of the fitted maximal effect; nearly all actives have a fitted effect of over 80% in size
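ATPase read-out: TR-FRET ADP immunoassay (anti-ADP Eu cryptate vs ADP-d2), ex 320 nm, em 590/665 nm; signal drops as ADP forms. Enzyme 25 nM, ATP 10 uM, 30 min at 37°C after 10 min compound preincubation.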
PLK1 PBD inh – qHTS for Inhibitors of PLK1-PDB (polo-like kinase 1 - polo-box domain): Primary Screen; Serine/threonine-protein kinase PLK1 (Homo sapiens), P53350; Plk1 PBD binding of FITC phosphopeptide, fluorescence polarization; actives 2.8% (n = 360,000); Potency, µM, for the others: max response, negative = inhibition, usual class: inhibitors; further: potency means the concentration at half of the fitted maximal effect; series mostly up to about 57 µM; nearly all actives have a fitted effect of over 65% in size
G9a block – qHTS Assay for Inhibitors of Histone Lysine Methyltransferase G9a. Histone-lysine N-methyltransferase EHMT2 (Homo sapiens), Q96KQ7. G9a H3K9 monomethylation, AlphaScreen, 2 h. Potency, µM (titrated, usually from 102 µM), for the others: top-dose activity, negative = inhibition, most hits filed as inhibitors. actives 8.8% (n = 350,000). AID 504332, 2011; further: potency means the concentration at half of the fitted maximal effect; nearly all actives have a fitted effect of over 75% in size
Target sequence (Q96KQ7 913-1193 limits assumed): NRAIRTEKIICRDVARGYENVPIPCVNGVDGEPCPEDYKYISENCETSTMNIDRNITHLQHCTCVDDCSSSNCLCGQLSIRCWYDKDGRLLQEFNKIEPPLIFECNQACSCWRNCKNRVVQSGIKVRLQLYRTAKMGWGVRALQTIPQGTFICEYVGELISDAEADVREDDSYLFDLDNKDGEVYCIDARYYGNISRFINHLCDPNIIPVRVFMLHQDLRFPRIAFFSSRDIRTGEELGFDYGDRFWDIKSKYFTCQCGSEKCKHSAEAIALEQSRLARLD
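Step 1: enzyme (final 20 nM) with compound, 15 min RT. Step 2: substrate peptide 500 nM and SAM 20 uM, 2 h RT. Step 3: anti-H3K9me1 antibody and AlphaScreen beads, 10 min, then plate read.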
Numbers without * were called inactive; ? = inconclusive; / = no result shown; ! = repeats disagree; [ ] = remark or other dose. Shown are actives, neighbours in structure and some others; about 10% of the full set was active somewhere. Unless noted, the call rests on the fitted dose curve; in most records, active means well fitted curve in the direction sought with a large enough effect; inconclusive means small, poorly fitted or top-dose-only effect, or another doubt; inactive means no such curve, though single readings can be large; an effect the other way counts as inactive or inconclusive. Unless noted, on the % scale 0 is the no-effect control and ±100 the full control effect.

SMILES	VDR inhibitor	CCT chaperon mod	Sfp PPTase inh	MmCpn inh	PLK1 PBD inh	G9a block
CCc1cc(CNC(=O)CC2C(=O)NCCN2Cc2cccc(OC)c2)on1 (stereo unspecified)	0.4%	-2.3	-1.0%	-0.2%	-18.8%	56.2µM*
CCOc1ccccc1NC(=O)C(=O)NCC(c1cccnc1)N1CCN(c2ccccc2)CC1 (stereo unspecified)	-2.5%	/	/	/	/	6.5%[59 µM]
Fc1cccc(Cl)c1-c1nnc2ccc3ccccc3n12	4.2%	-1.8	-11.0%	-2.7%	-18.2%	31.6µM*
CC1CCc2[nH]nc(C(=O)O)c2C1 (stereo unspecified)	-18.5%	2.3	-4.3%	1.5%	2.1%	28.2µM*
COc1ccccc1/C=C/c1nc(S(=O)(=O)c2ccccc2)c(N(C)C)o1	?	1.3	-22.3%	1.2%	-9.6%	35.5µM*
Brc1nnc2n1-c1ccccc1Sc1ccccc1-2	6.4%	0.7	1.1%	1.8%	-8.3%	-23.0%[59 µM]
O=C(CCS(=O)(=O)c1ccc(Br)cc1)NCCc1ccccc1	17.9%	-1.5	16.4%	-7.4%	29.9µM*	50.1µM*
C/C(=N\N=C1\NC(=O)CC(C(=O)O)S1)c1ccc(F)cc1 (stereo unspecified)	-13.7%	0.9	-9.5%	-0.8%	-4.8%	0.3%[59 µM]
COc1nc(N/N=C/c2ccc(-c3ccccc3[N+](=O)[O-])o2)nc(N2CCOCC2)n1	?	0.8	14.1µM*	-7.4%	-26.6%	3.16µM*
CCOc1ccc(Nc2oc(-c3ccc(COc4ccc(OC)cc4)o3)nc2C#N)cc1	-0.4%	/	/	/	/	-25.2%[59 µM]
Cc1ccc(-c2cc(C(=O)Nc3ccc(SC(F)F)cc3)no2)cc1F	-1.0%	/	/	/	/	?
O=C(CNCc1ccco1)Nc1ccc(Oc2ccccc2)cc1	-8.6%	-0.6	?	-0.9%	-14.0%	14.1µM*
CCn1c(CSCc2ccc(Cl)cc2)n[nH]c1=S	-5.2%	0.9	-11.1%	-4.4%	-15.4%	3.16µM*
Cc1ccc(-c2nc3ccccc3s2)cc1NC(=S)NC(=O)/C=C/c1ccco1	?	-0.4	-13.5%	-1.9%	-21.0%	50.1µM*
CN1CCN(CCc2ccc(Cl)c(Cl)c2)CC1	6.2%	/	-10.8%	/	/	42.1%[59 µM]
CCCCCCC1CC(CSc2ncn[nH]2)OC1=O (stereo unspecified)	22.2%	-9.1	2.9%	1.0%	-8.2%	5.9%[59 µM]
CC(C)c1ccc(O)c(N)c1	-5.7%	-0.4	11.2µM*	4.8%	1.1%	1.41µM*
Cc1ccccc1NC(=O)c1c(C)oc2ccc(O)c(CN3CCC(C)CC3)c12	1.9%	/	/	/	/	0.5%[59 µM]
O=C(CSc1nc2ccccc2s1)Nc1cc(S(=O)(=O)N2CCOCC2)ccc1O	?	3.2	-15.6%	0.4%	10.6µM*	?
CC1CCc2ccccc2N1C(=O)c1cccs1 (stereo unspecified)	?	0.0	18.6%	-0.9%	21.2µM*	25.7%[59 µM]
CC(=O)Nc1c(C)nn(-c2ccccc2)c1N1CCC(C(=O)Nc2ccccc2F)CC1	14.5%	/	/	/	/	5.0%[59 µM]
O=C(O)c1cc2c(cc1NC(=O)c1c(F)cccc1F)OCCCO2	2.7%	1.0	18.2%	0.6%	-2.3%	?
Nc1nsc2ccccc12	-95.8%	-4.1	?	0.3%	-10.7%	39.8µM*
O=C(NCc1ccccc1)c1ccc(/C=N/O)nc1	-0.4%	-1.8	-19.3%	0.3%	-1.5%	10µM*
CCOC(=O)c1c(S(=O)(=O)N2CCC(C(=O)Nc3ncccc3C)CC2)c(C)n(C)c1C	4.9%	/	/	/	/	11.3%[59 µM]
SMILES	VDR inhibitor	CCT chaperon mod	Sfp PPTase inh	MmCpn inh	PLK1 PBD inh	G9a block
CCN(CC(=O)Nc1c(F)cccc1F)C(=O)c1ccc(=O)[nH]c1	9.9%	-2.9	-25.7%	0.7%	-4.5%	20µM*
CCc1ccccc1N1C(=O)CC(Sc2nccc(C)n2)C1=O (stereo unspecified)	3.5%	1.4	1.4%	0.0%	-0.4%	?
Cc1cc(OCCn2ccnc2)ccc1C(C)C	12.3%	0.8	-1.6%	-2.3%	-0.2%	14.1µM*
Cc1cc(C)cc(-n2c(=O)c3sccc3n(CC(=O)NCc3ccco3)c2=O)c1	-5.3%	-0.9	7.9%	0.5%	-8.6%	-23.6%
O=C(CSc1ncc(-c2ccccc2)[nH]1)Nc1ccc(Cl)cc1	0.2%	/	/	/	/	?
COC(=O)c1[nH]c2ccccc2c1NC(=O)CNC1CCCCC1	11.5%	-2.3	-6.5%	1.9%	-4.1%	?
O=C(CSc1ncc(-c2ccccc2)n1C1CCCC1)N1CCc2ccccc21	9.5%	-1.1	2.8%	-6.0%	-23.6%	31.6µM*
COc1ccc(N/C=C2\CCOC2=O)cc1	14.4%	0.3	18.4%	-0.2%	-11.5%	9.5%[59 µM]
CCOC(=O)Nc1c(C(=O)OC)[nH]c2cc(OC)ccc12	-6.6%	-4.7	5.2%	-0.4%	-7.9%	-29.8%
COC(=O)c1[nH]c2ccc(F)cc2c1NC(=O)Nc1ccc(OC)cc1	-4.9%	3.7	-10.7%	-1.3%	-4.2%	22.2%[2.33 µM]
CN(C)S(=O)(=O)c1cccc(NC(=O)COC(=O)/C=C/c2ccc(Br)o2)c1	2.0%	-1.7	?	-2.5%	-18.3%	44.7µM*
CC(C)NC(=O)NC(=O)COc1ncnc2sccc12	?	-0.2	-12.1%	0.5%	26.7µM*	50.1µM*
COc1ccc(COC[C@H](C)[C@H](O[Si](C)(C)C)[C@@H](C)[C@H]2OC(=O)[C@H]2C)cc1	-5.1%	/	-5.7%	/	/	/
CCCc1nc2c(sc3nc4c(cc32)COC(C)(C)C4)c(=O)o1	-6.8%	-0.2	-12.0%	0.5%	-9.6%	22.4µM*
CCCCNC(=O)CSc1nc(O)c(Cc2ccc(OC)cc2)c(=O)[nH]1	5.0%	-0.2	19.5%	0.1%	-15.0%	8.3%
CCOC(=O)c1c[nH]c(=S)n1C	-12.4%	-0.7	?	-3.0%	-8.4%	22.4µM*
COc1ccc(C2=NN(C(=O)c3cccs3)C(O)(C(F)(F)F)C2)cc1 (stereo unspecified)	-2.9%	-1.7	44.7µM*	-2.4%	-1.2%	-27.1%
COc1ccc(C2C=C(Nc3ccccc3)C(=O)N2c2ccccc2)cc1OC (stereo unspecified)	-6.7%	0.8	?	-2.4%	5.8%	8.91µM*
